Assay results: publication PMC4336329 (PLoS ONE, 2015)
About 2,200 (0.71%) of roughly 310,000 compounds showed an effect of 50% or more. Effects have a minus sign here. Shown is part of a subset that was picked to be rich in strong results.

Molecular target: human ether-à-go-go-related gene (hERG) potassium channel (human, UniProt Q12809)
Assay: primary screen, population patch clamp on CHO cells stably expressing hERG; higher = less effect of the substance

human ether-à-go-go-related gene (hERG) potassium channel, sequence (Q12809 whole entry, looked up): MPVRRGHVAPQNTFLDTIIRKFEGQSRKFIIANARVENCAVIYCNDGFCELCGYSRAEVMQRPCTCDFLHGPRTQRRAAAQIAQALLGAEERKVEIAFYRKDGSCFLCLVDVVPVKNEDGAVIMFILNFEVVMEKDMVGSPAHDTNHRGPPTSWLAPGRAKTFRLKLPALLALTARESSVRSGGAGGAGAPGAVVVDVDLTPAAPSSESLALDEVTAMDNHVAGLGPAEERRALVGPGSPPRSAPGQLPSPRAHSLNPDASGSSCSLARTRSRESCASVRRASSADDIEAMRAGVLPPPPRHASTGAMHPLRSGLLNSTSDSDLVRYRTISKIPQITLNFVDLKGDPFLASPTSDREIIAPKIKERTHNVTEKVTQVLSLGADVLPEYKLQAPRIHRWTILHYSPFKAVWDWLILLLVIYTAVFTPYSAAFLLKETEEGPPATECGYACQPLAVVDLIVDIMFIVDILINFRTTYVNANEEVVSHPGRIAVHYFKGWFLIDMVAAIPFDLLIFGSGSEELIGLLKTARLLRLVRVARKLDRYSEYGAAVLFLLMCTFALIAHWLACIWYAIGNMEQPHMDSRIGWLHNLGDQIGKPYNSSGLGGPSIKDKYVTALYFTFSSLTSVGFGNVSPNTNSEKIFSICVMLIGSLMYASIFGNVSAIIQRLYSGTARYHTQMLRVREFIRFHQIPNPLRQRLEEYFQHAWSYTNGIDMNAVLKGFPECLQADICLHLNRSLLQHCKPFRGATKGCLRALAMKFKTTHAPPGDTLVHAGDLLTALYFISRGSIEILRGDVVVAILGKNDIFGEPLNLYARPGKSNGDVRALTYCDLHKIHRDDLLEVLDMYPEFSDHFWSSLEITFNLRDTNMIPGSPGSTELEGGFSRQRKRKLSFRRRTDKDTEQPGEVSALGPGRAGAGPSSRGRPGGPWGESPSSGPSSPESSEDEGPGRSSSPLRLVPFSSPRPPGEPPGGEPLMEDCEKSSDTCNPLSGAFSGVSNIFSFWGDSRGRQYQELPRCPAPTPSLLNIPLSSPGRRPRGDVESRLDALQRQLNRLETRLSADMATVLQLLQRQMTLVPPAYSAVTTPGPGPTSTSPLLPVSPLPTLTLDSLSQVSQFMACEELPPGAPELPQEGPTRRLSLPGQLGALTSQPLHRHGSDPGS

| SMILES | hERG current change (%, negative = inhibition) at 1uM |
| --- | --- |
| COC(=O)c1[nH]c2ccccc2c1NC(=O)CN1CCCCCC1 | -3.6% |
| CCN1/C(=C/c2cc[n+](C)cc2)C=Cc2cc(C)ccc21.[I-] | -55.5% |
| CCN(CC)C(=O)CSc1nnc(-c2ccccn2)n1-c1ccc(C)c(C)c1 | -4.22% |
| COc1cc(C(=O)O)c2c(c1C)OC(=O)c1c(C)cc(O)c(C=O)c1O2 | 22.5% |
| CCN(CC)CCCn1c(SCC(=O)Nc2cccc(F)c2)nnc1-c1ccoc1C | -63% |
| O=C(Oc1ccc2ccc(=O)oc2c1)c1ccccc1 | 9.28% |
| Cc1cc(OCCN2CCCC2)ccc1[N+](=O)[O-].O=C(O)C(=O)O | 7.94% |
| O=C(NCc1ccco1)C1CCCN(S(=O)(=O)c2ccc(-n3cnnn3)cc2)C1 (stereo not shown) | -26.8% |
| CC(C)C(=O)Nc1ccc(C(=O)NNC(=O)NC2CCCCC2)cc1 | 21.9% |
| CN(C)C=NC(=O)/C(C#N)=C1\CCc2ccccc2N1 | 0.195% |
| CCCCNC(=O)/C(=C/c1ccccc1)NC(C)=O | 1.06% |
| CCN(CC(=O)NCc1ccc(Cl)cc1)C(=O)Cc1ccc(OC)cc1 | -66.9% |
| O=C(O)C1CCC(=O)N1C1c2ccccc2Oc2ccccc21 (stereo not shown) | 7.76% |
| COc1ccc(C2c3ccc4ccccc4c3Oc3ncn(CCO)c(=N)c32)cc1OC (stereo not shown) | -13.9% |
| Cc1cc(C)n(CCN(C)C(=O)C2CCC(=O)N(CCN3CCOCC3)C2)n1 (stereo not shown) | 16.1% |
| CCSc1nc2sc3c(c2c(=O)[nH]1)CC(C)(CC)OC3 (stereo not shown) | 18.7% |
| CC(C)OP(=O)(OC(C)C)C(Nc1ccccc1)c1cccc([N+](=O)[O-])c1 (stereo not shown) | 12% |
| O=c1oc(-c2ccco2)nc2sc3c(c12)CCCC3 | 11.5% |
| CN1/C(=C\C=Nc2ccc3ccccc3c2)C(C)(C)c2ccccc21 | -75.1% |
| Cc1nc(C)c(-c2ccccc2)c(=O)[nH]1 | 12.8% |
| Cc1cc2oc(=O)cc(CN3CCN(C/C=C/c4ccccc4)CC3)c2cc1O | -67.8% |
| Cc1ccc(CN2CCN(Cc3cccc(-n4cccn4)c3)CC2CCO)cc1 (stereo not shown) | -80.1% |

| SMILES | hERG current change (%, negative = inhibition) at 1uM |
| --- | --- |
| NC1=NC[C@@H](Cc2ccc(O)cc2)N1CCC12CC3CC(CC(C3)C1)C2 | 10.4% |
| COc1ccc(OC)c(NC(=O)CSc2nc(=O)n(Cc3ccccn3)c3c2CCC3)c1 | -2.43% |
| COc1ccccc1N1CCN(Cc2ccc(SC)cc2)CC1.O=C(O)C(=O)O | -53.8% |
| CCCCNc1ncnc2sc3c(c12)CCN(CCC)C3 | -80.9% |
| O=C1CC(N2CCN(C/C=C/c3ccccc3)CC2)C(=O)N1Cc1ccc(N2CCCC2=O)cc1 (stereo not shown) | -13% |
| OCCC1CN(Cc2cccn2-c2ncccn2)CCN1C1CCCC1 (stereo not shown) | 0.978% |
| O=C(Nc1c(C(=O)N2CCN(c3ccccn3)CC2)oc2ccccc12)c1cccc([N+](=O)[O-])c1 | 7.86% |
| Cc1ccc(Cn2c(=N)c(C(=O)NCc3ccco3)cc3c(=O)n4ccccc4nc32)cc1 | -67.9% |
| COc1ccccc1C(=O)C1CCCN(Cc2cccc3nccnc23)C1 (stereo not shown) | -45% |
| O=c1c2ccccc2n2cnnc2n1-c1ccccc1 | 2.26% |
| CN1CCN(S(=O)(=O)c2cccc(C(=O)Oc3cccc(C#N)c3)c2)CC1 | 11.8% |
| O=C(NCCCN1CCCC1=O)c1ccc(Cl)c(S(=O)(=O)N2CCCCC2)c1 | 9.57% |
| COc1ccc(C(=O)C2CCCN(Cc3cc(Cl)ccc3O)C2)c(OC)c1 (stereo not shown) | 12.6% |
| CN(C)CCCn1c(SCC(=O)Nc2nc(-c3cccc(Br)c3)cs2)nc2ccccc2c1=O | -3.37% |
| Cn1c(-c2ccc(Br)cc2)cnc1NCc1ccc(C#N)cc1.O=C(O)C(=O)O | -77.2% |
| Cc1ccc(OC(=O)c2ccccc2C(=O)OCC(F)(F)C(F)F)cc1 | 14% |
| CCOc1cc(C2C(C(=O)OCC(C)C)=C(C)N=C3SCCC(=O)N32)ccc1OC(C)=O (stereo not shown) | -0.245% |
| O=C(CN1CCCCCC1)Nc1ccc(Br)cn1 | 3.88% |
| OC1(c2cccc(C(F)(F)F)c2)CCN(CCN2CCCCC2)CC1 | 16.2% |
| COCCNC(=O)COC(=O)c1cccnc1SC | 12.8% |
| CCCCc1ccc(NC(=S)N2CCCC(C)C2)cc1 (stereo not shown) | 10.2% |
| COCCCNC(=O)c1ccc2nc(Cc3ccc(OC)cc3)oc2c1 | 10.8% |

| SMILES | hERG current change (%, negative = inhibition) at 1uM |
| --- | --- |
| CC1(C(=O)NCCc2c[nH]c3ccccc23)C=CC2(CCCCC2)N1C(=O)c1ccccc1 (stereo not shown) | 2.59% |
| COc1ccc(NC(=O)N2CCN(c3ccc([N+](=O)[O-])cc3)CC2)cc1 | -14.2% |
| C/C(Cn1nc([N+](=O)[O-])cc1C)=N\NC(=O)COc1ccccc1[N+](=O)[O-] | 7.38% |
| CCCCNC(=O)CCCN1C(=O)c2cccnc2Sc2ccccc21 | 14.1% |
| COc1ccc(C(=O)N2CCN(c3ccccn3)CC2)cc1 | 6.53% |
| Cc1cc(Cl)ccc1Oc1ncnc2oc(-c3ccccc3)cc12 | 6.84% |
| O=C(CCN1CCCCC1)c1ccc2c(c1)OCO2 | 10.3% |
| O=C(O)c1cccc(N=NN2CCCCCC2)c1 | 8.11% |
| NC(=O)c1nsc(C(=O)N(c2ccccc2F)C(C(=O)NCc2ccccc2)c2ccc(O)cc2)c1N (stereo not shown) | 8.51% |
| O=C(NCc1ccccc1)c1cnc(-c2ccccn2)nc1C(F)(F)F | 9.39% |
| O=C(NC(=S)NCc1ccccc1)c1ccc2c(c1)OCO2 | 2.26% |
| O=C(c1ccco1)N1C(=O)c2cccc3c(S(=O)(=O)N4CCCC4)ccc1c23 | 6.3% |
| COc1cccc(-c2nc3n(n2)C(c2ccc4c(c2)OCO4)C(C(N)=O)=C(C)N3)c1 (stereo not shown) | 6.43% |
| CCCCN(C)Cc1c(C)[nH]c2ccccc2c1=O | -8.8% |
| CC(=O)N1CCN(C(=O)c2ccc(OC3CCN(CCc4ccccc4)CC3)cc2)CC1 | 14.6% |
| COc1cccc(C(=O)N2CCN(C3CCC(c4ccccc4)CC3)CC2)c1OC.O=C(O)C(=O)O (stereo not shown) | 3.34% |
| NC(=O)NCCCC(NC(=O)c1ccc(C#CC2(O)CCCCC2)cc1)C(=O)O (stereo not shown) | 8.16% |
| Cc1onc(NC(=O)NC(=O)c2c(F)cccc2Cl)c1Br | 10.4% |
| COc1ccc(C(=O)C[n+]2cn(C(F)F)c3ccccc32)c(F)c1.[Br-] | -0.738% |
| COc1cccc(-c2c(C#N)c(N)nc3c2c(C)nn3-c2ccccc2)c1O | 1.84% |
| CC(C)(C)c1csc(NC(=O)c2c(F)c(F)c(F)c(F)c2F)n1 | -2.19% |
| CCOC(=O)C1(CCc2ccccc2)CCN(Cc2ccc(NC(C)=O)cc2)CC1 | -72.5% |

| SMILES | hERG current change (%, negative = inhibition) at 1uM |
| --- | --- |
| COc1ccc(C(=O)N2CCN(CCc3ccccc3)CC2)cc1[N+](=O)[O-] | -73.5% |
| COc1cccc(C(=O)NCCS(=O)(=O)N2CCC(C)CC2)c1 | 3.89% |
| Cc1ccc(-c2nnc(SCc3ccc(C#N)cc3)n2Cc2ccco2)cc1 | -19.2% |
| CC1=C(C(=O)NC2CC(C)(C)Cc3c2cnn3-c2cccc(F)c2)OCCO1 (stereo not shown) | -3.59% |
| CCN=C(NCC)SC1CC(=O)N(c2ccc(OCC)cc2)C1=O (stereo not shown) | 7.6% |
| CCN(CC)CCSc1nnc2c3ccccc3n(Cc3ccccc3)c2n1 | -73.4% |
| COC(=O)CSC(C(=O)Nc1ccc(C)c(C)c1)c1ccccc1 (stereo not shown) | -4.33% |
| Cc1ccc(CS(=O)(=O)c2ncn[nH]2)cc1 | 21% |
| Cn1c(CSCc2ccccc2Cl)nnc1SCC(=O)Nc1nccs1 | 2.67% |
| CC(=O)c1ccc(N2CCN(C(=O)c3nn(Cc4ccccc4)c(=O)c4ccccc34)CC2)cc1 | -72.9% |
| CCC(CCC(=O)Nc1ccn(-c2ccccc2)n1)C(=O)O (stereo not shown) | 7.09% |
| CCn1cc(C(=O)NCCCN2CCC(C)CC2)c(=O)c2cc(S(=O)(=O)N(C)C3CCCCC3)ccc21 | -74% |
| Cc1ccccc1OCCC(=O)Nc1ccccc1C(=O)N1CCCCC1 | 10.9% |
| COc1ccc2c(c1)C=C(C(=O)OCc1cccnc1)CO2 | 10.4% |
| OCC1(Cc2ccc(Cl)cc2)CCN(CCCc2ccccc2)CC1 | -83.6% |
| O=C(NNC(=O)c1cccs1)c1ccccc1 | 5.51% |
| COc1ccc2[nH]c(=O)c(CN(Cc3cccnc3)S(=O)(=O)c3ccccc3F)cc2c1 | 7.89% |
| O=C(N/C(=C\c1ccc([N+](=O)[O-])cc1)C(=O)N1CCCCC1)c1ccc(Br)o1 | -53.4% |
| Cc1nc2ccccn2c1C(=O)N=Nc1c(O)[nH]c2ccccc12 | 13.2% |
| CCCOc1ccc(C(=O)N2CCN(c3ccc(NC(=O)CC)cc3Cl)CC2)cc1 | -58.7% |
| C=Cc1ccc(Cn2c(=O)n(C)c(=O)c3sccc32)cc1 | 12.4% |
| COc1ccc(C(=O)Nc2ccc(S(=O)(=O)N3CCCCC3)cc2)cc1OC | -0.152% |
